# ± gives the standard deviation.
# Tested on: OVCAR-3-derived ovarian cancer stem-like cells (spheroids)
# Assay: cell growth relative to untreated control; higher = more growth (less inhibition)
# Conditions: 2.29 µM; 96 h
# Procedure, shortened: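 OVCAR-3 spheroid-derived stem-like cells were trypsin-dissociated, seeded at 50,000 cells/mL in stem cell medium in ultra-low attachment 96-well plates and preincubated 24 h. Compounds were then added at 2.29 uM for 96 h at 37°C, 5% CO2, in 4 replicate wells. Viability was read as TOX8 resazurin fluorescence (ex 560/em 590 nm) after 4 h. Percent growth was calculated relative to untreated wells after blank subtraction and Grubbs outlier removal.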
row,Compound,cell growth [%]
1,Nc1nc(-c2cccs2)cs1,57.1 ± 11
2,O=C1C(Br)=C(Br)C(=O)c2ccccc21,3.3 ± 4
3,CCN1C=C/C(=C\C=C\c2cc[n+](CC)c3ccccc23)c2ccccc21,22.2 ± 4.2
4,Cn1ncc2cc3c(Nc4ccc(Cl)cc4)cccc3nc21,8 ± 4.9
5,CCC1CN2CCc3cc(OC)c(OC)cc3C2CC1CC1c2cc(OC)c(OC)cc2CCN1C(=O)C1CCCN1C(=O)OCc1ccccc1 (configuration not stated),122 ± 21
6,Cc1cccc(Cl)c1NC(=O)/C=C/c1ccccc1,102 ± 14
7,O=C(ON=C1c2ccccc2C(Br)C(Br)c2ccccc21)c1ccccc1 (configuration not stated),107 ± 22
8,COc1ccc(NC(=O)C(=O)/C=C(\O)c2ccccc2)cc1,107 ± 46
9,COc1ccc(C=CC(=O)Oc2cc(O)cc(O)c2)cc1,99.6 ± 16
10,CCc1cccc(CC)c1NC(=O)C(C#N)C1=C(Cl)C(=O)c2ccccc2C1=O (configuration not stated),70.3 ± 31
11,NC(=O)C#CC(N)=O,55.9 ± 13
12,Cc1cc2c(cc1C)[n+](=O)c(C(=O)/C=C/c1ccccc1[N+](=O)[O-])c(C)n2[O-],123 ± 66
13,C/C(=N\Nc1nc2ccccc2s1)c1ccncn1,30.8 ± 7.4
14,CCN(CC)CCOc1ccc(C(O)(Cc2ccc(OC)cc2)c2ccccc2)cc1 (configuration not stated),118 ± 40
15,O=C(N=Nc1c(O)[nH]c2c(Cl)cc(Cl)cc12)c1ccccc1O,93.1 ± 22
16,O=C(Nc1ccc(Sc2ccc(N=Nc3c(O)c(S(=O)(=O)O)cc4cc(S(=O)(=O)O)ccc34)cc2)cc1)c1ccc(N=Nc2c(O)ccc3c(S(=O)(=O)O)cc(S(=O)(=O)O)cc23)cc1,95.9 ± 9.6
17,Cc1cccc(C)c1NC(=O)C(=O)C(c1ccccc1Cl)S(=O)(=O)Cc1ccccc1Cl (configuration not stated),85.2 ± 16
18,C/C(=N\NC(=S)N1CCC1)c1ccccn1,20.6 ± 4
19,COC(=O)c1cc(-c2c[nH]cc2C(=O)OCc2ccccc2)cn1S(=O)(=O)c1ccc(C)cc1,140 ± 35
20,Oc1ccc2ccccc2c1N=Nc1cccc2ccccc12,82.9 ± 12
21,COC(=O)NC1C(C)OC(OC2C/C=C(/C)C3C=CC4C(OC5CC(OC6CC(O)C(OC7CC(O)C(OC)C(C)O7)C(C)O6)C(O)C(C)O5)C(C)CC(C)C4C3(C)/C(O)=C3\C(=O)OC4(CC(C)C(CO)=CC4/C=C\2C)C3=O)CC1(C)[N+](=O)[O-] (configuration not stated),105 ± 34
22,COc1ccc(/C(=N/O)C(c2ccc(OC)cc2)C2C(=O)Oc3ccccc32)cc1 (configuration not stated),73.1 ± 14

# — the supplement of paper PMC3484114
